Laboratory results: PubChem BioAssay AID686978 (National Center for Advancing Translational Sciences (NCATS), 2013)
Several values for one entry are separate records, joined by “and”; a condition that tells them apart may be missing. Equal values may be shown once. In all, about 420,000 compounds went through this assay and about 64,000 (15%) were called active. Not shown: some 27% with an inconclusive outcome. The call rests on the fitted dose curve; in most records, active means well fitted inhibition curve with a large enough effect; inconclusive means small, poorly fitted or top-dose-only effect; inactive means flat fitted curve, though single readings scatter. The full list was thinned out, with actives kept by preference.

Experiment: qHTS for Inhibitors of human tyrosyl-DNA phosphodiesterase 1 (TDP1): qHTS in cells in absence of CPT; further: nearly all actives have a fitted effect of over 55% in size
Conditions: DT40 Tdp1-/- hTDP1 cells, no CPT, ATP luminescence, 48 h; series mostly up to 46.2 µM; activity change, negative = growth inhibition: at the top concentration
In short: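 Growth of hTDP1-complemented DT40 Tdp1-knockout cells is measured by ATP luminescence after at least 48 hr compound exposure at 37 °C, with DMSO substituting for the 20 nM CPT used in the parallel screen.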
On the % scale 0 is the no-effect control and ±100 the full control effect; potency means the concentration at half of the fitted maximal effect.

**Q.** Which “activity change, negative = growth inhibition” value does the source give for Cc1cc(OCc2cc(C(=O)O)oc2C)c2c3c(c(=O)oc2c1)CCCC3 here?
**A.** Its value is -14.6% (inactive).

**Q.** For COC(=O)COc1cc(C)cc2oc(=O)c3c(c12)CCCC3, which “activity change, negative = growth inhibition” value is on record?
**A.** The value was -4.59% (inactive).

**Q.** For CC(=O)c1ccc(OC(NC(=O)Cc2ccccc2)C(Cl)(Cl)Cl)cc1 (stereo not given), which “activity change, negative = growth inhibition” value is on record?
**A.** The value was -0.844% (inactive).

**Q.** With CCCCCCCCCCCCn1ccc(=N)cc1 as the compound, how does the Potency read?
**A.** The Potency was 0.411 µM (active).

**Q.** Which “activity change, negative = growth inhibition” value does the source give for CC(=C1C(=O)c2ccccc2C1=O)N1CCN(CCN=Cc2c(O)n(C)c(=O)n(C)c2=O)CC1 here?
**A.** The value was -1.66% (inactive).

**Q.** With CN1CCc2cc3c(cc2[C@H]1[C@@H]1OC(=O)c2c1ccc1c2OCO1)OCO3 as the compound, how does the “activity change, negative = growth inhibition” value read?
**A.** The value was -0.502% (inactive).

**Q.** Which “activity change, negative = growth inhibition” value does the source give for CCCC(C)n1[nH]c(=O)c2c1NC(=O)CSC2c1ccc(OC)c(OC)c1 (stereo not given) here?
**A.** Its value is -16.4% (inactive).

**Q.** Which Potency does the source give for Cn1c(O)c(C(=Nc2ccc(F)cc2)c2ccccc2)c(=O)n(C)c1=O here?
**A.** Its Potency is 9.2 µM (active).

**Q.** For N#Cc1c(Cl)c(Cl)c(Cl)c(C#N)c1Cl, which Potency is on record?
**A.** Its Potency is 25.1 nM (active) and 517 nM (active).

**Q.** Which “activity change, negative = growth inhibition” value does the source give for O=S(=O)(O)C(F)(F)C(F)(F)C(F)(F)C(F)(F)F here?
**A.** Its value is -14.9% [at 92.5 µM] (inactive).

**Q.** With Cc1ccc(OC(=O)N(C)C[C@@H]2OCc3cnnn3CCCC(=O)N([C@H](C)CO)C[C@@H]2C)cc1 as the compound, how does the “activity change, negative = growth inhibition” value read?
**A.** The value was -20.5% (inactive).

**Q.** Which “activity change, negative = growth inhibition” value does the source give for COc1ccccc1-n1c(O)c(C=NC2CC2)c(=O)[nH]c1=O here?
**A.** Its value is 5.7% (inactive).

**Q.** Which Potency does the source give for O=C1C2CCN(CC2)C1(CO)CO here?
**A.** The Potency was 5.96 µM (active) and 4.61 µM (active).

**Q.** For C1CC[C@H]([C@@]23C[C@H](C[C@H]4CCCN[C@H]42)[C@@H]2CCCCN2C3)NC1, which activity change, negative = growth inhibition is on record?
**A.** Its activity change, negative = growth inhibition is -7.17% [at 9.04 µM] (inactive).

**Q.** Which “activity change, negative = growth inhibition” value does the source give for CCOC(=O)CNC(=O)N1Cc2cc(N3CCCCC3)ccc2-n2nncc2C1 here?
**A.** The value was -1.8% (inactive).

**Q.** Which “activity change, negative = growth inhibition” value does the source give for CCN1CCN(Cc2cc(OC)c3c(c2)OCO3)CC1 here?
**A.** Its value is 1.57% (inactive).

**Q.** Which “activity change, negative = growth inhibition” value does the source give for NC(=O)Cn1cc(C(=O)c2ccccc2F)c2ccccc21 here?
**A.** The value was -2.85% (inactive).

**Q.** For COc1cccc(-c2nc3ccc(N4CCN(C)CC4)cc3[nH]2)c1, which “activity change, negative = growth inhibition” value is on record?
**A.** Its value is -7.07% (inactive).

**Q.** For COc1ccc(CCn2c(O)c(C=NC3CC3)c(=O)[nH]c2=O)cc1OC, which “activity change, negative = growth inhibition” value is on record?
**A.** Its value is -12.4% (inactive).

**Q.** Which Potency does the source give for CN1CCN(c2cc(N3CCNCC3)ccc2[N+](=O)[O-])CC1 here?
**A.** The Potency was 7.31 µM (active).

**Q.** Which Potency does the source give for Cc1nc2ccccc2c(=O)n1-c1ccc(Cl)cc1Cl here?
**A.** The Potency was 23.1 µM (active).

**Q.** For COc1cccc(N2C(=O)NC(=O)/C(=C\c3cn(C)c4ccccc34)C2=O)c1, which “activity change, negative = growth inhibition” value is on record?
**A.** The value was -23% (inactive).

**Q.** For Cn1c(O)c(C=Nc2ccc3c(c2)CCC3)c(=O)n(C)c1=O, which “activity change, negative = growth inhibition” value is on record?
**A.** The value was -14.2% (inactive).

**Q.** With O=C(CN1CCCCC1)Nc1ccc(Br)cc1C(=O)c1ccccc1Cl as the compound, how does the “activity change, negative = growth inhibition” value read?
**A.** Its value is -17.6% (inactive).

**Q.** For O=C(Nc1cccc2ccccc12)N1CCC2(CC1)OCCO2, which “activity change, negative = growth inhibition” value is on record?
**A.** The value was -2.38% (inactive).

**Q.** For O=c1c2ccccc2nc(CBr)n1-c1ccc(Cl)cc1, which “activity change, negative = growth inhibition” value is on record?
**A.** The value was -21.6% (inactive).

**Q.** With Cc1cc(=O)oc2c(C)c(OCC(=O)N3CCN(Cc4ccc5c(c4)OCO5)CC3)ccc12 as the compound, how does the “activity change, negative = growth inhibition” value read?
**A.** Its value is -15.8% (inactive).

**Q.** For O=c1c2ccccc2nc(-c2ccc(Cl)cc2Cl)n1-c1ccncc1, which “activity change, negative = growth inhibition” value is on record?
**A.** The value was -23.2% (inactive).

**Q.** For CC(C)c1ccc(OCC(=O)N2CCCN(C)CC2)cc1, which “activity change, negative = growth inhibition” value is on record?
**A.** The value was 4.45% (inactive).

**Q.** With N#Cc1ccc(Cn2cc(C(=O)c3ccco3)c3ccccc32)cc1 as the compound, how does the Potency read?
**A.** The Potency was 23.1 µM (active).

**Q.** For Cc1nc2ccc(N3CCN(C)CC3)cc2nc1C, which “activity change, negative = growth inhibition” value is on record?
**A.** The value was 4.91% (inactive).

**Q.** For Cn1cc(/C=C/c2nc3ccccc3c(=O)n2-c2ccccc2)c2ccccc21, which Potency is on record?
**A.** The Potency was 8.2 µM (active).

**Q.** For COc1ccc2c(c1)NP(=S)(c1ccccc1)N2 (stereo not given), which Potency is on record?
**A.** Its Potency is 16.4 µM (active).

**Q.** Which “activity change, negative = growth inhibition” value does the source give for c1ccc(CC2CCCCN2)cc1 (stereo not given) here?
**A.** The value was 3.83% (inactive).

**Q.** With O=c1[nH]c(=O)n(Cc2ccccc2)c(O)c1/C=N/Nc1c(F)c(F)c(F)c(F)c1F as the compound, how does the “activity change, negative = growth inhibition” value read?
**A.** Its value is 0.453% (inactive).

**Q.** With COc1cccc(C(=O)N2C[C@H]3C[C@@H](C2)c2cccc(=O)n2C3)c1 as the compound, how does the “activity change, negative = growth inhibition” value read?
**A.** The value was 9.44% (inactive).

**Q.** For CC(C)CN1CCN(Cc2ccccc2C(F)(F)F)CC1CCO (stereo not given), which “activity change, negative = growth inhibition” value is on record?
**A.** Its value is 3.04% (inactive).

**Q.** Which “activity change, negative = growth inhibition” value does the source give for CC(=NC1CCN(Cc2ccccc2)CC1)c1c(O)n(C)c(=O)n(C)c1=O here?
**A.** Its value is -7.85% (inactive).

**Q.** With O=c1c2ccccc2nc(/C=C/c2ccc(F)cc2)n1-c1ccccc1O as the compound, how does the Potency read?
**A.** Its Potency is 16.4 µM (active).

**Q.** With Cc1cc(C)c2c(c1)NP(=S)(c1ccccc1)N2 (stereo not given) as the compound, how does the “activity change, negative = growth inhibition” value read?
**A.** Its value is -28.8% (inactive).
